Source: PubChem BioAssay AID2235 (The Scripps Research Institute Molecular Screening Center, 2010)
The campaign covered roughly 320,000 compounds. About 2,800 (0.88%) were called active. The list comes from a sample in which actives are over-represented; it also holds similar structures and randomly drawn compounds. Unmarked numbers belong to inactive results.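 How the source made its calls: active means inhibition above the mean inhibition of all tested compounds plus 3 SD, computed separately for each screening campaign (cut at about 15% in these data); inactive means the rest.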

target: Serine/threonine-protein phosphatase PP1-alpha catalytic subunit (Homo sapiens) (UniProt P62136); assay: PP1-alpha phosphatase inhibitors, primary screen, counter-screen for PP5 inhibitor project, biochemical, fluorescence, OMFP substrate, single point (AID 2235); settings: purified PP1alpha, at 6.7 µM, stronger effect = higher value
Sequence (P62136 whole entry, looked up): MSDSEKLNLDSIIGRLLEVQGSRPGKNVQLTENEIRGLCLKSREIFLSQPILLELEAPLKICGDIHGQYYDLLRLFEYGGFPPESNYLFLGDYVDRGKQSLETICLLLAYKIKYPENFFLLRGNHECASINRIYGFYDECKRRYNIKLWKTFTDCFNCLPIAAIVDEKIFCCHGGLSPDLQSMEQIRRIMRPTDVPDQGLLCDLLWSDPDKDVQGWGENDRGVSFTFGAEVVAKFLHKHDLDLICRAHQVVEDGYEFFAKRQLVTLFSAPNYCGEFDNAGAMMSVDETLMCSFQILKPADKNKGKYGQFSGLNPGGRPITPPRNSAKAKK

Row | Compound | inhibition
1 | CC(=O)c1c(C)[nH]c(C(=O)OCC(=O)Nc2sc3c(c2C#N)CCCC3)c1C | 8.8%
2 | CCn1cc(C(=O)NC2CCCCCC2)c(=O)c2cc(S(=O)(=O)N3CCCCC3)ccc21 | -1.18%
3 | C#CCOCCOCCOCCNc1nc(N2CCN(C(=O)[C@H](C(C)C)n3cc(CCO)nn3)CC2)nc(N2CCN(C(=O)[C@H]([C@@H](C)CC)n3cc(CCCN=C(N)N)nn3)CC2)n1 | 0.22%
4 | O=C(/C=C/c1cccc([N+](=O)[O-])c1)N1CCN(Cc2ccccc2)CC1 | 1.31%
5 | c1ccc(-c2nccc(-c3ccc(-n4cnc5ccccc54)cc3)n2)nc1 | 44.6% (active)
6 | Cc1ccc(C)c2[nH]c(=O)c(CN(Cc3cccnc3)C(=S)NCc3ccco3)cc12 | 1.73%
7 | Cc1cc(C)nc(Nc2n[nH]c(-c3ccccc3N)n2)n1 | 0.04%
8 | CCC(C)N(C(=O)COC(=O)c1nc(Cl)ccc1Cl)C1CCS(=O)(=O)C1 (centres undefined) | -0.12%
9 | CCOc1ccc(C2/C(=C(/O)c3ccc4c(c3)CC(C)O4)C(=O)C(=O)N2CCCn2ccnc2)cc1 (centres undefined) | 9.12%
10 | COc1ccc(-c2nc3c(s2)CCc2onc(-c4ccc(Br)cc4)c2-3)cc1 | -1.07%
11 | Cc1onc(-c2ccccc2Cl)c1C(=O)NCCn1ccc2ccccc21 | 0.26%
12 | CC(=O)N1CCN(CC(C)(C)NS(=O)(=O)c2ccc(C)cc2)CC1 | -0.49%
13 | CCOc1ccc(N(CC(=O)Nc2cccc(OC)c2)S(C)(=O)=O)cc1 | -2.47%
14 | CCOc1ccc(C)cc1S(=O)(=O)NC1CCCCCC1 | 0.47%
15 | CN1C(=O)c2ccc(C(=O)Nc3ccc(Br)cn3)cc2C1=O | -4.13%
16 | CS(=O)(=O)c1ccc2c(c1)SC1=NC(=O)/C(=C/c3ccco3)C(=N)N12 | 24.5% (active)
17 | C#CCOCCOCCOCCNc1nc(N2CCN(C(=O)CCCCCCCCCCNC(=O)[C@H]([C@@H](C)CC)n3cc(CCCCN=C(N)N)nn3)CC2)nc(N2CCN(C(=O)CCCCCCCCCCNC(=O)[C@H](CO)n3cc(CCCSC)nn3)CC2)n1 | 53.8% (active)
18 | Cc1ccc(NC(=S)NC(NC(=O)Cc2cccc3ccccc23)C(Cl)(Cl)Cl)cc1 (centres undefined) | 16.6% (active)
19 | N#CC1=C(N)Oc2c(ccc3cccnc23)C1c1ccncc1 (centres undefined) | -1.75%
20 | CCOc1ccc(NC(=O)NNC(=O)c2ccc(Cl)cc2Cl)cc1 | 3.13%
21 | Cc1ccc2nc(N3C(=O)C(O)=C(C(=O)c4ccco4)C3c3cccc(O)c3)sc2c1 (centres undefined) | 21.7% (active)
22 | O=C(NNC(=O)c1cc2c(s1)CCCC2)c1ccccc1 | -3.37%

Row | Compound | inhibition
23 | CCOc1ccc(CNC(=O)C2CCCN(c3nnc(C)c4c(C)n(-c5ccccc5)nc34)C2)cc1 (centres undefined) | 1.12%
24 | O=C1Nc2cc(C(=O)N3CCN(c4ccc(F)cc4)CC3)ccc2NC1CSCc1cccc(F)c1 (centres undefined) | 14.3%
25 | CON(C)S(=O)(=O)c1ccc2c(c1)NC(=O)C1CCCN21 (centres undefined) | 5.21%
26 | O=C1N=C(N2CCCC2)S/C1=C\c1cccc(Br)c1 | -0.89%
27 | C[C@H](NC(=O)[C@@H]1Cc2ccccc2CN1C(=O)OC(C)(C)C)C(=O)NC1CCCC1 | -1.9%
28 | CC(C)(C)c1ccc(Oc2ccc(N)cc2)cc1 | 1.18%
29 | Cc1ccc(NC(=O)/C(=C/c2ccc([N+](=O)[O-])cc2)NC(=O)c2ccccc2)cc1 | 1.49%
30 | C=CCOC(=O)C1=C[C@@H](c2ccc3c(c2)OCO3)C[C@@H](OCCCCO)O1 | 5.48%
31 | CSC1=NCCN1C(=O)Cc1cccc2ccccc12 | -1.43%
32 | Cc1cc(C)c(C(N)=O)c(Cl)n1 | -1.75%
33 | COC(=O)Nc1ccc(S(=O)(=O)Nc2cc(OC)nc(OC)n2)cc1 | 0.14%
34 | COc1cccc(/C=N/NC(=O)c2[nH]nc3c2CCc2ccccc2-3)c1O | 25% (active)
35 | COc1cccc(C2Nc3cccc4cccc(c34)N2)c1 | 3.61%
36 | Cc1c(NC(=O)CN2C(=O)C(=O)N(Cc3ccccc3)C2=O)c(=O)n(-c2ccccc2)n1C | -2.42%
37 | O=C1CC(c2ccccc2)=NN1c1ccc([N+](=O)[O-])cc1 | 15.4% (active)
38 | Cc1cc2oc(=O)cc(CN3CCN(S(=O)(=O)c4cccs4)CC3)c2cc1C(C)C | -3.33%
39 | Cc1ccccc1S(=O)(=O)N1[C@@H](c2cccc(Cl)c2)C(C(=O)O)=CC[C@H]1c1ccc(Cl)cc1 | 20.5% (active)
40 | COc1ccc(CN2CCN(Cc3ccc(OC)c(OC)c3OC)CC2)cc1 | -0.69%
41 | Cc1ccc(-c2nc(SCC(=O)Nc3ccccc3OC(F)F)c3c(C)c(C(=O)O)sc3n2)cc1 | 52% (active)
42 | CCOc1ccc(NC(=O)c2ccc(NC(=O)COC(=O)c3ccc(NC(=O)CC#N)cc3)cc2)cc1 | 75.8% (active)
43 | COc1ccc2nc(/N=C(\N)NC(=O)Nc3ccccc3)nc(C)c2c1 | 7.87%
44 | COc1ccc(CN2CCNC(=O)C2CC(=O)NCc2cn[nH]c2-c2ccccc2)c(F)c1 (centres undefined) | 3.63%
